# PubChem BioAssay AID1851 (National Center for Advancing Translational Sciences (NCATS), 2009)
# Values joined by “and” are separate entries in the source; they are usually repeats but may differ in a detail not shown here. Equal values may be shown once. Out of some 16,000 compounds screened, about 5,800 (36%) were called active. About 23% were inconclusive and are not listed. This is one part of the list. Unmarked numbers belong to inactive results. The call rests on the fitted dose curve; in most records, active means well fitted curve in the direction sought with a large enough effect; inconclusive means small, poorly fitted or top-dose-only effect, or effect the other way; inactive means no such curve, though single readings can be large or run the other way.
# Molecular target: Cytochrome P450 2C19 (Homo sapiens) (UniProt P33261)
# Assay: Cytochrome panel assay with activity outcomes
# Settings: recombinant CYP, pro-luciferin dealkylation, luminescence, p450-cyp2c19; series mostly up to 57.1 µM
# On the % scale 0 is the no-effect control and ±100 the full control effect.
# Chain of Cytochrome P450 2C19 (Homo sapiens) (P33261 whole entry, looked up): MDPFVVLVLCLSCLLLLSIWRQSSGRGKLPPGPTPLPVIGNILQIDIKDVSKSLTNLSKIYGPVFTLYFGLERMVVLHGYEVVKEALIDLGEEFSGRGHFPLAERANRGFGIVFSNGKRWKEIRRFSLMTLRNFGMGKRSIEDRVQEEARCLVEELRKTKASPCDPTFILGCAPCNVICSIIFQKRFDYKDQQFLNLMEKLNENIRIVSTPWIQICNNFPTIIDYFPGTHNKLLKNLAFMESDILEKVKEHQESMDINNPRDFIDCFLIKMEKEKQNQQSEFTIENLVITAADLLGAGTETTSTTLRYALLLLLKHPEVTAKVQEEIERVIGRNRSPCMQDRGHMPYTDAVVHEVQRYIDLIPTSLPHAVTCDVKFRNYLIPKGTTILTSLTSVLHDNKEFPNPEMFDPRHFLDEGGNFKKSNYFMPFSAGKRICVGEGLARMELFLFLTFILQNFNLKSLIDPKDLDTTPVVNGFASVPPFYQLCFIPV
SMILES,AC50,"activity, negative = inhibition"
O=c1c(-c2cccs2)nc2cncnc2n1C1CC1,inactive,–
COc1ccccc1CNc1ncnc2ccc(-c3cccc(NS(C)(=O)=O)c3)cc12,15.8 µM (active),–
CCN(CC)S(=O)(=O)c1ccc(C(=O)NC2=C(C(=O)OC)SCC2)cc1,8.91 µM (active),–
COc1ccc(NC(=O)N2CCC3(CC2)CCN(C(=O)c2cccn2C)CC3)cc1,inactive,–
NC(N)=NC[C@@H]1COC2(CCCCC2)O1,inactive,–
O=C(C[n+]1cccc(NC(=O)c2ccccc2)c1)c1ccc(NC(=O)c2ccccc2)cc1,39.8 µM (active),–
COC(=O)c1ccc(C23CC2(C(NP(=O)(c2ccccc2)c2ccccc2)c2ccccc2)C3)cc1 (stereo unspecified),10 µM (active),–
CSc1ccc2nnc(-c3cccc(F)c3)n2n1,15.8 µM (active),–
Clc1ccc(N2CCCCCC2)nn1,inactive,–
CC(=O)NCCNc1nc(-c2ccccc2C(F)(F)F)nc2ccccc12,inactive,–
CCCCc1[nH]c(=O)c(C#N)c2c1CCCC2,inactive,–
CSc1nsc(SC)c1C(=O)Nc1ccc(C)cc1,8.91 µM (active),–
Cc1cc(Br)ccc1NC(=O)CCSc1ccccc1,1.26 µM (active),–
C=CCN=C1CC(C)(C)CC(=O)/C1=C(/O)CCC(=O)OC,14.1 µM (active),–
Clc1ccc2[nH]cc(-c3nnnn3-c3ccccc3)c2c1,1.12 µM (active),–
CCn1cc(C(=O)O)c(=O)c2cc(F)c(N3CCNCC3)nc21,inactive,–
CC12CCC(C(=O)O)(C/C1=N\O)C2(C)C (stereo unspecified),inactive,–
CC12CS(=O)(=O)CC1SC(=S)N2c1ccccn1 (stereo unspecified),inactive,–
CCc1cc2c(nc1CC)CCN(CC/C(C)=N/O[C@@H]1O[C@H](COC(C)=O)[C@H](OC(C)=O)[C@H](OC(C)=O)[C@H]1OC(C)=O)C2,–,6.45% [at 11.4 µM]
CCCN1C[C@H](CSC)C[C@H]2c3cccc4[nH]cc(c34)C[C@@H]21,–,-6.92% [at 25.6 µM]
CC1(C)Cc2c(ccc3ccccc23)C(=O)N1,10 µM (active),–
CCOC(=O)CCc1c(C)nc2ncnn2c1C,inactive,–
COCCn1c(=O)c(CCc2ccccc2)nc2cnc(OC)nc21,0.794 µM (active),–

SMILES,AC50,"activity, negative = inhibition"
COc1ccccc1-c1nccc(NCc2cccnc2)n1,3.98 µM (active),–
CN(C)c1ncc2nc(-c3ccccc3)c(=O)n(Cc3ccc(F)cc3)c2n1,inactive,–
CC(C)CN(CC#N)CC(C)C,–,2.34% [at 11.4 µM]
COc1cccc(OC)c1/C(O)=C(\C#N)c1nc2ccccc2[nH]1,7.08 µM (active),–
O=C(CN(c1ccccc1)S(=O)(=O)c1ccccc1[N+](=O)[O-])NN=C1CCCCCCC1,0.794 µM (active),–
CC[C@]1(C)CC(=O)NC1=O,inactive,–
COc1ccc2c(c1)c(CC(=O)O)c(C)n2C(=O)c1ccccc1,inactive,–
COc1ccc(C(=O)c2c[nH]c(C(=O)NCc3cccs3)c2)cc1,inactive,–
N#Cc1cccc(-c2ccc3ncnc(N4CCNCC4)c3c2)c1,inactive,–
CCN(C(=S)Nc1ccccc1F)C1CCCCC1,3.98 µM (active),–
O=C(NC1CCCCC1)C(c1cccs1)N(Cc1cccs1)C(=O)c1ccco1 (stereo unspecified),1.58 µM (active),–
CCOC(=O)Cc1cc(=O)n2[nH]c(C)c(C#N)c2n1,inactive,–
COc1ccc2[nH]cc(CCNc3ncnc4ccc(-c5cccc(C#N)c5)cc34)c2c1,7.94 µM (active),–
CC(=O)N1CCC[C@@]2(CCN(c3ccncc3)C2)C1,inactive,–
N#C/C(=C\c1ccc(N2CCCC2)c([N+](=O)[O-])c1)c1nc2ccccc2[nH]1,1 µM (active),–
COc1cc(N=c2ssnc2Cl)cc(OC)c1OC,1.12 µM (active),–
Cc1onc(-c2ccccc2Cl)c1C(=O)Nc1nnc(Cc2ccc(Cl)cc2)s1,15.8 µM (active),–
CCCCc1cc2ccccc2c(OCCN(C)C)n1,inactive,–
COc1cccc(N2CCN(C(=S)Nc3cccc(C)c3)CC2)c1,7.94 µM (active),–
COc1ccccc1CNC(=O)CCN1C(=O)COc2ccc(C)cc21,3.16 µM (active),–
COc1ccc2c(c1)-c1ccccc1S(=O)(=O)N2C,14.1 µM (active),–
Cc1ccc(SCCNC(=O)c2ccc(C)c(S(=O)(=O)Nc3ccccc3C)c2)cc1,2.51 µM (active),–
COc1ccc(Br)cc1C(=O)Nc1ccc(Cc2ccncc2)cc1,0.794 µM (active),–

SMILES,AC50,"activity, negative = inhibition"
Cc1c(Nc2ncccc2C(=O)O)cccc1C(F)(F)F,inactive,–
Nc1nc(NCc2ccccc2)nc(Nc2cccc(F)c2)c1[N+](=O)[O-],inactive,–
Cc1cccc(N(CC(=O)NC2CCCC2)C(=O)c2cc3cc4cccc(C)c4nc3s2)c1C,3.98 µM (active),–
CNCCC=C1c2ccccc2C=Cc2ccccc21,–,19.1% [at 25.6 µM]
O=C(NC(Cc1ccccc1)C(=O)O)/C(=C\c1ccco1)NC(=O)c1ccc(Br)cc1 (stereo unspecified),inactive,–
N#Cc1ccccc1-c1cncnc1NCc1cccnc1,inactive,–
COc1ccc(CNc2ncncc2-c2ccc(C(=O)N(C)C)cc2)c(OC)c1,15.8 µM (active),–
O=C1C[C@@H](O)[C@@H](O)[C@H]2[C@@H]3C(=O)N(Cc4ccccc4)C(=O)[C@@H]3CC[C@H]12,–,-9.62% [at 11.4 µM] and 25.4% [at 11.4 µM]
COc1cccc2c1C(=O)c1c(O)c3c(c(O)c1C2=O)C[C@@](O)(C(=O)CO)C[C@H]3O[C@H]1C[C@@H](N)[C@H](O)[C@@H](C)O1.[W],–,9.1% [at 11.4 µM]
COC(=O)C/C=C\[C@@H](C)[C@@H](/C=N\OC[C@@H]1O[C@H](c2ccccc2)C=C[C@@H]1Oc1ccc(OC)cc1)OC,1.58 µM (active),–
CCN1CCN(c2cc(=O)n(-c3cc(Cl)ccc3C)c(=O)[nH]2)CC1,inactive,–
C[C@@H]1O[C@H](O[C@@H]2[C@H](C)O[C@H](O[C@@H]3[C@H](C)O[C@H](O[C@H]4CC[C@]5(C)[C@@H](CC[C@@H]6[C@H]5C[C@@H](O)[C@]5(C)[C@@H](C7=CC(=O)OC7)CC[C@]65O)C4)C[C@@H]3O)C[C@@H]2O)C[C@H](O)[C@@H]1O,inactive,–
CCc1nnc(NC(=O)C2Cc3ccccc3CN2S(=O)(=O)c2ccc(C)cc2)s1 (stereo unspecified),0.631 µM (active),–
CC(C)(C)c1ccc(O)c(CN(Cc2cc(C(C)(C)C)ccc2O)C2CCCCC2)c1,1.58 µM (active),–
Nc1ccccc1C(=O)/C=C\c1ccc2c(c1)OCO2,1 µM (active),–
CCN(CC)c1ccc(NC(=O)CN2CCN(c3ccccc3F)CC2)cc1,14.1 µM (active),–
Cc1cc(-c2cc(-c3ccc(Cl)cc3)nc(N)c2C#N)co1,0.282 µM (active),–
COc1ccc(S(=O)(=O)N2CCCN(CC(=O)Nc3ccc(OC)c(Cl)c3)CC2)cc1,0.0631 µM (active),–
CCCCCCCCCCCCC(=O)N1CCCC[C@H]1CNC(=O)[C@@H](N)CCCCN,7.94 µM (active),–
Cc1occc1C(=O)NNC(=O)Cc1ccccc1,10 µM (active),–
CON/C=C(\C=Nc1ccccc1)c1ncc(C(F)(F)F)cc1Cl,3.55 µM (active),–
CN(C)CCCn1cnc2cc(Cl)c(Cl)cc21,–,51.6% [at 11.4 µM]
CC(C)NC(=O)CC(=O)N/N=C/c1ccc(Br)cc1,3.55 µM (active),–

SMILES,AC50,"activity, negative = inhibition"
CC(=O)Nc1ccc(S(=O)(=O)NC2(C(F)(F)F)NC(=O)N(c3ccc(Cl)cc3)C2=O)cc1 (stereo unspecified),inactive,–
CSc1nnc(-c2sc(-c3ccccc3)nc2C)n1C,inactive,–
Cc1ccccc1-c1nc(N2CCNCC2)c2ccccc2n1,inactive,–
CSc1nc(N)nc(-c2cccs2)c1C#N,7.94 µM (active),–
Cc1cc(/C=N/n2cnnc2)c(C)n1-c1ccc(OCc2ccccc2F)cc1,2 µM (active),–
COc1ccc(CNC(=O)Nc2cccs2)cc1OC,5.62 µM (active),–
Cc1noc(C)c1-c1nc(Nc2ccccc2)c2ccccc2n1,inactive,–
CCOC(=O)N1CCN(C(=O)C(CC)n2nc(C)c3sc4ccccc4c3c2=O)CC1 (stereo unspecified),20 µM (active),–
CCOc1cc(NC(=O)c2cccs2)c(OCC)cc1NC(=O)c1ccco1,inactive,–
C#C[C@]1(O)CC[C@@H]2[C@H]3CCC4=CCCC[C@@H]4[C@@H]3CC[C@@]21C,3.98 µM (active),–
COC(=O)C/C=C\[C@@H](C)[C@@H](/C=N\OC[C@@H]1O[C@H](c2ccccc2)C=C[C@@H]1Oc1ccc(OC)cc1)NS(=O)(=O)c1ccc(C)cc1,0.398 µM (active),–
COc1cccc(Nc2ncc3nc(CCc4ccccc4)c(=O)n(CCC#N)c3n2)c1,inactive,–
Cc1nn(-c2ccccc2)c(C)c1/C=N/NC(=O)c1cc(-c2ccc(Cl)s2)[nH]n1,10 µM (active),–
O=C1C2CCCN2C(c2ccccc2F)N1c1ccc(Cl)cc1 (stereo unspecified),25.1 µM (active),–
N#Cc1cccc(NC(=O)N2CCCC3(CCN(C(=O)c4csnn4)CC3)C2)c1,inactive,–
COc1ccc(C(=O)N2CCC3(CCN(Cc4ccccc4OC)CC3)CC2)cc1,inactive,–
CCOC(=O)C1CCN(C(=O)c2ccccc2NC(C)=O)CC1,inactive,–
CN(C)CC(O)COc1cccc(OCC(O)CN(C)C)c1 (stereo unspecified),inactive,–
CC1(C)O[C@@H]2C[C@H]3[C@H]4C[C@H](F)C5=CC(=O)CC[C@]5(C)[C@@H]4[C@H](O)C[C@]3(C)[C@]2(C(=O)CO)O1,inactive,–
COc1ccc(C(=O)NC(CO)c2nnc(SCc3ccc(Cl)c(Cl)c3)n2C)cc1 (stereo unspecified),15.8 µM (active),–
O=C(O)c1cccnc1C(=O)O,inactive,–
COc1ccc2c(c1)CCc1sc(NC(=O)c3ccc(C)cc3)nc1-2,3.55 µM (active),–
